Measurements taken from PubChem BioAssay (Tox21).
Inconclusive results are not listed. Activity calls are given as the source filed them. Unless noted, calls come from the whole dose curve; as a rule, active = well fitted curve in the direction sought with a large enough effect in the repeat runs; inconclusive = weak or mixed curves; inactive = no such curve, though single readings can be large; an effect the other way counts as inactive or inconclusive.

Columns and labels:
[1] = qHTS assay for small molecules that induce genotoxicity in human embryonic kidney cells expressing luciferase-tagged ATAD5 (AID 651632); note: nearly all actives have a fitted effect of over 15% in size; note: potency is the fitted concentration of half-maximal effect
In short: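 HEK293T cells carrying luciferase-tagged ATAD5 were given compound or DMSO vehicle and incubated 16 hr at 37C, 5% CO2. Luciferase activity was read after 30 min at room temperature with Amplite; a rise signals genotoxic stress.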

[2] = qHTS assay for small molecule agonists of the p53 signaling pathway - cell viability (AID 651633; calls by dose curve; note: series mostly up to about 83 µM; nearly all actives have a fitted effect of over 30% in size)
In short: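 Viability counter-read: CellTiter-Glo luminescence (30 min, room temperature) in the same p53RE-bla plates. These plates had been exposed to compounds for 16 h at 37 C.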

[3] = qHTS assay for small molecules that induce genotoxicity in human embryonic kidney cells expressing luciferase-tagged ATAD5 - cell viability (AID 651634; calls by dose curve; note: nearly all actives have a fitted effect of over 25% in size)
In short: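 HEK293T cells carrying luciferase-tagged ATAD5, 2,000 cells/well, exposed to compound for 15.5 hr at 37C. Viability read as live-cell protease activity by CellTiter-Fluor fluorescence after 30 min at 37C.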

[4] = qHTS assay for small molecule disruptors of the mitochondrial membrane potential - cell viability (AID 720634; calls by dose curve;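 note: human HepG2 liver cancer cells; series mostly up to about 83 µM; nearly all actives have a fitted effect of over 20% in size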)
In short: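 HepG2 cells, 2,000 per well, attached overnight, then treated 1 hr at 37 C, 5% CO2. Viability read as ATP by CellTiter-Glo luminescence after 30 min at room temperature. Read in the same wells as the m-MPI membrane-potential dye assay.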

[5] = qHTS assay for small molecule disruptors of the mitochondrial membrane potential (AID 720635)
In short: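 Mitochondrial membrane potential tracked with Mito-MPS dye, red aggregates (ex 540/em 590 nm) against green monomers (ex 490/em 535 nm). Compound treatment 1 hr at 37C, dye 30 min in HepG2.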

[6] = qHTS assay to test for compound auto fluorescence at 590 nm (red) in HepG2 cells (AID 720674)
In short: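 Red autofluorescence (Ex/Em 540/590 nm, Rose Bengal sodium equivalents) was measured in HepG2 cells, 2,000 per well in MEM plus 10% FBS, plated overnight at 37 C. Readings were taken 1 hr after adding 23 nL compound or DMSO, at 37 C and 5% CO2.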

[7] = qHTS assay to test for compound auto fluorescence at 535 nm (green) in HEK293 cells (AID 720680)
[8] = qHTS assay to test for compound auto fluorescence at 460 nm (blue) in HEK293 cell free culture (AID 720681)
In short: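 Blue fluorescence (Ex 405/Em 460 nm, triamterene-equivalent) was read immediately after pin transfer of compound or DMSO into medium (DMEM, 10% FBS) without cells.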

[9] = qHTS assay to test for compound auto fluorescence at 535 nm (green) in HEK293 cell free culture (AID 720682)
In short: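 DMEM + 10% FBS, cell-free; cpd or DMSO pinned in; Ex485/Em535 read; output as fluorescein-equivalent signal.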

[10] = qHTS assay to test for compound auto fluorescence at 590 nm (red) in HEK293 cell free culture (AID 720683)
In short: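 Red-channel autofluorescence of compounds in culture medium (DMEM, 10% FBS), no cells, measured at 540/590 nm. Rose Bengal sodium is the reference fluorophore for equivalence.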

[11] = qHTS assay to test for compound auto fluorescence at 590 nm (red) in HepG2 cell free culture (AID 720684)
In short: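 Plate contents were MEM with 10% FBS plus test compound or DMSO, no cells. Fluorescence was recorded with 540 nm excitation and 590 nm emission.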

[12] = qHTS assay to test for compound auto fluorescence at 460 nm (blue) in HepG2 cell free culture (AID 720685)
In short: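 Compound (23 nL) or DMSO pinned into cell-free MEM with 10% FBS; blue fluorescence read at 405/460 nm excitation/emission, expressed as auto-fluorescence equivalency to triamterene.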

[13] = qHTS assay to test for compound auto fluorescence at 535 nm (green) in HepG2 cell free culture (AID 720686)
[14] = qHTS assay to test for compound auto fluorescence at 460 nm (blue) in HepG2 cells (AID 720687)
In short: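 Blue-channel autofluorescence (Ex/Em 405/460 nm, triamterene-equivalent) was measured after 1 hr compound exposure at 37 C, 5% CO2. Cells were HepG2, plated overnight at 37 C in MEM plus 10% FBS.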

[15] = target: Glucocorticoid receptor (Homo sapiens) (UniProt P04150); assay: qHTS assay to identify small molecule agonists of the glucocorticoid receptor (GR) signaling pathway (AID 720691; active = well fitted activation curve with a large enough effect in the signal ratio in the repeat runs, not every such curve was filed as active; the % refers to the signal ratio; note: potency is the fitted concentration of half-maximal effect)
In short: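 GR-bla HeLa cells carrying a GRE-driven beta-lactamase reporter, exposed to compounds for 18 h at 37 C. Reporter activation read as fluorescence after 2 h with LiveBLAzer B/G FRET substrate at room temperature.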

[16] = target: Glucocorticoid receptor (Homo sapiens) (UniProt P04150); assay: qHTS assay to identify small molecule antagonists of the glucocorticoid receptor (GR) signaling pathway (AID 720692; active = well fitted inhibition curve with a large enough effect in the signal ratio in the repeat runs, not every such curve was filed as active; the % refers to the signal ratio)
In short: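 GR-bla HeLa cells carrying a GRE-driven beta-lactamase reporter received compound after 4 h plating, then dexamethasone (5 nM final). After 18 h at 37C, the FRET substrate was loaded for 2 h at room temperature and fluorescence read.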

[17] = qHTS assay to test for compound auto fluorescence at 535 nm (green) in HepG2 cells (AID 720675)
[18] = qHTS assay to test for compound auto fluorescence at 590 nm (red) in HEK293 cells (AID 720679)
In short: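 Autofluorescence equivalency to Rose Bengal sodium, 540/590nm, in HEK293 cells exposed overnight to 23 nL compound per well.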

[19] = qHTS assay to test for compound auto fluorescence at 460 nm (blue) in HEK293 cells (AID 720678)
In short: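 Auto fluorescence in the blue band was quantified as triamterene equivalency. HEK293 cells were seeded at 2,000/well, dosed after a 4-5 hr attachment, and kept overnight at 37C before the 405/460 nm reading.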

[20] = qHTS assay for small molecule agonists of the p53 signaling pathway (AID 651631; calls by dose curve; note: nearly all actives have a fitted effect of over 15% in size)
In short: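 Testing took place in human colorectal HCT-116 cells with stable p53RE-driven beta-lactamase. After 16 h of compound exposure at 37 °C, a FRET substrate was added and fluorescence recorded 2 h later.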
% is set by controls: 0 for no effect and ±100 for the full control effect.

Glucocorticoid receptor (Homo sapiens), sequence (P04150 whole entry, looked up): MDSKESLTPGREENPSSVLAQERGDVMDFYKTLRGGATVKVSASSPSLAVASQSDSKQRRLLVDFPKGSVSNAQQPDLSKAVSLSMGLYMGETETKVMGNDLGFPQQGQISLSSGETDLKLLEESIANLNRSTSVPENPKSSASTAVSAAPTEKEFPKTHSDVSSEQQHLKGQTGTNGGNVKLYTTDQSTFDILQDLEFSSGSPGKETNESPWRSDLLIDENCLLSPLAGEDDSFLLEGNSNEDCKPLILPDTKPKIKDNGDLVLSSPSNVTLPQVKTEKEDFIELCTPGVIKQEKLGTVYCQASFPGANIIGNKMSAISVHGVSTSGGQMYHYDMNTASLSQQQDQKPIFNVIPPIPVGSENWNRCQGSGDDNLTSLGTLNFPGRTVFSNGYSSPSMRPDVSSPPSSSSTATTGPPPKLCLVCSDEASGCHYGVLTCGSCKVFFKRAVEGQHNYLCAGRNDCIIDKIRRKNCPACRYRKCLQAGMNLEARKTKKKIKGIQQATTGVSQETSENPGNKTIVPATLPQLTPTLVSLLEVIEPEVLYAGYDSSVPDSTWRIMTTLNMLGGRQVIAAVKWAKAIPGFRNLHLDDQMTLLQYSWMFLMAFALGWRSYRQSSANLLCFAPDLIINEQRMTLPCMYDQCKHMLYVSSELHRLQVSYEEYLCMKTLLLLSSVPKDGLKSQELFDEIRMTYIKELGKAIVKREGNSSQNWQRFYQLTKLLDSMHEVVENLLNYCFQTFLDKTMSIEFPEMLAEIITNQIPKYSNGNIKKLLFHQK

O=C(O)c1cn(C2CC2)c2cc(N3CCNCC3)c(F)cc2c1=O
inactive: Potency [1] | Potency [2] | Potency [3] | outcome [4] | Potency [5] | fluorescence, relative to Rose Bengal [6] -0.332% [at 18.6 µM] | fluorescence, % of fluorescein [7] -0.0935% [at 18.6 µM] | fluorescence, % of fluorescent control [8] -0.0136% [at 18.6 µM] | activity change [9] 0.0246% [at 18.6 µM] | fluorescence, % of fluorescent control [10] -0.102% [at 18.6 µM] | fluorescence, % of Rose Bengal [11] 0.543% [at 18.6 µM] | fluorescence, % of fluorescent control [12] 0.0229% [at 18.6 µM] | fluorescence, % of fluorescein control [13] 0.0355% [at 18.6 µM] | fluorescence, % of fluorescent control [14] -0.0408% [at 18.6 µM] | Potency [15] | Potency [16]

CCCCOC(=O)CCC(C)=O
inactive: Potency [1] | Potency [2] | Potency [3] | outcome [4] | Potency [5] | outcome [17] | outcome [18] | outcome [7] | outcome [8] | outcome [9] | outcome [10] | outcome [12] | outcome [13] | outcome [14] | Potency [15] | Potency [16]

O=S(=O)(O)c1cccc(S(=O)(=O)O)c1
inactive: Potency [1] | Potency [2] | Potency [3] | outcome [4] | outcome [6] | outcome [17] | outcome [19] | outcome [18] | outcome [7] | outcome [8] | outcome [9] | outcome [10] | outcome [12]

N[C@@H](CCC(=O)O)C(=O)O
inactive: Potency [1] | Potency [2] | Potency [3] | outcome [4] | Potency [5] | outcome [6] | outcome [17] | outcome [19] | outcome [18] | outcome [7] | outcome [8] | outcome [9] | outcome [10] | outcome [11] | outcome [12] | outcome [13] | outcome [14] | Potency [15] | Potency [16]

CC(C)(N)C#N
inactive: Potency [1] | Potency [2] | Potency [3] | outcome [4] | outcome [6] | outcome [17] | outcome [19] | outcome [18] | outcome [7] | outcome [8] | outcome [9] | outcome [10] | outcome [11] | outcome [12] | outcome [14] | Potency [15]

O=CN(CCO)CCO
inactive: Potency [1] | Potency [2] | Potency [3] | outcome [4] | Potency [5] | outcome [17] | outcome [19] | outcome [18] | outcome [7] | outcome [8] | outcome [9] | outcome [10] | outcome [11] | outcome [12] | Potency [15]

CC[N+](CC)(CC(=O)Nc1c(C)cccc1C)Cc1ccccc1 (tested in a mixture with another compound)
inactive: Potency [1] | Potency [2] | Potency [3] | outcome [4] | outcome [6] | outcome [17] | outcome [19] | outcome [18] | outcome [7] | outcome [8] | outcome [9] | outcome [10] | outcome [11] | outcome [12] | outcome [13] | outcome [14]

CCOC(=O)OC(C)OC1=C(C(=O)Nc2ccccn2)N(C)S(=O)(=O)c2ccccc21 (centres undefined)
active: Potency [1] 3.35 µM | Potency [15] 5.35 µM
inactive: Potency [2] | Potency [3] | outcome [4] | outcome [6] | outcome [17] | outcome [19] | outcome [18] | outcome [7] | outcome [8] | outcome [9] | outcome [10] | outcome [11] | outcome [12] | outcome [14]

C=CC(=O)OCCCl
inactive: Potency [20] | Potency [2] | outcome [4] | Potency [5] | outcome [6] | outcome [17] | outcome [19] | outcome [18] | outcome [7] | outcome [8] | outcome [9] | outcome [10] | outcome [11] | outcome [12] | outcome [13]

CN1C(C)(C)CC(O)CC1(C)C
inactive: Potency [1] | Potency [2] | Potency [3] | outcome [4] | Potency [5] | outcome [6] | outcome [17] | outcome [19] | outcome [18] | outcome [7] | outcome [8] | outcome [9] | outcome [10] | outcome [11] | outcome [12] | outcome [13] | outcome [14]

CC(=O)NC(=O)c1ccccc1O
inactive: Potency [1] | Potency [2] | Potency [3] | outcome [4] | Potency [5] | outcome [6] | outcome [19] | outcome [7] | outcome [8] | outcome [9] | outcome [10] | outcome [11] | outcome [12] | Potency [15] | Potency [16]

C[N+]12CCC(CC1)C(OC(=O)C(O)(c1ccccc1)c1ccccc1)C2 (centres undefined)
inactive: Potency [1] | Potency [2] | Potency [3] | outcome [4] | Potency [5] | fluorescence, relative to Rose Bengal [6] 0.0225% [at 18.6 µM] | fluorescence, % of fluorescein control [17] -0.0019% [at 18.6 µM] | fluorescence, % of triamterene [19] 0.0716% [at 18.6 µM] | fluorescence, % of fluorescein [7] 0.041% [at 18.6 µM] | fluorescence, % of fluorescent control [8] 0.066% [at 18.6 µM] | activity change [9] 0.0169% [at 18.6 µM] | fluorescence, % of fluorescent control [10] 0.0635% [at 18.6 µM] | fluorescence, % of Rose Bengal [11] 0.213% [at 18.6 µM] | fluorescence, % of fluorescent control [12] -0.0875% [at 18.6 µM] | fluorescence, % of fluorescein control [13] -0.0194% [at 18.6 µM] | fluorescence, % of fluorescent control [14] 0.0552% [at 18.6 µM] | Potency [15]

Nc1c2c(nc3c1CCC3)CCCC2
inactive: Potency [1] | Potency [2] | Potency [3] | outcome [4] | Potency [5] | outcome [6] | outcome [17] | outcome [18] | outcome [7] | outcome [8] | outcome [9] | outcome [10] | outcome [11] | outcome [12] | outcome [13] | outcome [14]

CCN1C=CN(C)C1C (centres undefined)
inactive: Potency [1] | Potency [2] | Potency [3] | outcome [4] | outcome [6] | outcome [17] | outcome [19] | outcome [18] | outcome [7] | outcome [8] | outcome [9] | outcome [10] | outcome [11] | outcome [12] | outcome [13] | outcome [14] | Potency [15] | Potency [16]

CC[N+](C)(CC)CCOC(=O)C1c2ccccc2Oc2ccccc21
inactive: Potency [2] | Potency [3] | outcome [4] | Potency [5] | outcome [17] | outcome [19] | outcome [18] | outcome [7] | outcome [8] | outcome [9] | outcome [10] | outcome [12] | outcome [13] | outcome [14]
